Experimental findings from PubChem BioAssay (NCI) are described below.

Holding throughout (experiment): NCI-60 one-dose screen, 48 h (100 = growth as untreated, 0 = no growth, -100 = all killed)
Details in all cases: 10 µM unless noted

Assay [1] has as its system SK-MEL-2 melanoma.
Assay [2] deals with EKVX NSCLC.
The test system of assay [3] is SN12C renal.
Assay [4] relates to UO-31 renal.
In assay [5] the test system is TK-10 renal.
Assay [6] deals with ACHN renal.
Assay [7] has as its system CAKI-1 renal.
Assay [8] has as its system A498 renal.
The test system of assay [9] is CCRF-CEM leukemia.
Assay [10] relates to MOLT-4 leukemia.
Assay [11] concerns SR leukemia.
Assay [12] deals with RPMI-8226 leukemia.
Assay [13] concerns OVCAR-8 ovarian.
The test system of assay [14] is OVCAR-5 ovarian.
The test system of assay [15] is OVCAR-4 ovarian.
In assay [16] the test system is SK-OV-3 ovarian.
Assay [17] concerns IGROV1 ovarian.
Assay [18] deals with OVCAR-3 ovarian.
Assay [19] has as its system HS 578T breast.
In assay [20] the test system is NCI/ADR-RES ovarian.

This is part of a sample that, as a whole, favours compounds with a hit. Of some 83,000 tested, about 20% had one in any assay.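 Growth was measured after 48 h exposure to one concentration of compound in 96-well plates. Values under 10 count as active.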 A number with no mark means an inactive call. Active and inactive are the calls of the source.

As for `COc1ccc(C(=O)c2cc3c(N)c(C(=O)Nc4ccc(C)cc4)sc3nc2C)cc1`, the growth in assay [1] is 56.1%; in assay [2], 40.8%; in assay [3], 37.2%; in [4] it was 41.2%; in [5], 61.3%; in assay [6], 46.8%. Moreover, the growth is 28% in [7]; 14% in assay [8]; 15.7% in assay [9]; 20.5% in assay [10]; 18.1% in assay [11]; 24.1% in [12]. Also, the growth in [13] was 22%; in [14] it was 29.6%; in assay [15], 51.1%; in assay [16] it was 35.3%; in assay [17], 28.6%; in assay [18], -5.4% (active). For the same molecule, the growth in [19] is -1.41% (active); in [20], 14.9%.

As to `CC1CCN(CCOc2ccc(CNc3ccc4nc(CCC5CCCCC5)[nH]c4c3)cc2)CC1`, the growth in assay [1] is -49.9% (active); in [2], 65%; in [3], 57.9%; in assay [4], -31.9% (active); in [5] it was 73.1%; in [6], 54.7%. The growth was -4.81% (active) in assay [7]; 2.94% (active) in assay [8]; 11.8% in assay [9]; 11.2% in assay [10]; 14.4% in assay [11]; -15.7% (active) in assay [12]. Moreover, the growth in assay [13] is 43.1%; in assay [14], 59.9%; in [15], 50.4%; in assay [16], 80.4%; in assay [17], 43.1%; in [18], 66.3%. Further, the values for the growth in assay [19] and in assay [20] were 27.5% and 51%, respectively.

Consider `Fc1ccc(CNc2c3ccccc3nc3ccccc23)c(F)c1`, for which the growth in assay [1] was 99.7%; in [2], 45.5%; in assay [3], 37.2%; in assay [4], 30.3%; in assay [5], 61%; in assay [6] it was 23.4%. Moreover, the growth in [7] is 35.3%; in assay [8], -4.38% (active); in assay [9], 53.9%; in assay [10], 23.8%; in [11], 25.2%; in assay [12], 28.3%. Also, the growth in assay [13] is 40.2%; in [14] it was 51.7%; in assay [15], -8.19% (active); in assay [16], 59.8%; in assay [17], 35.7%; in assay [18] it was 70.2%. Besides, the growth in [19] is 75.4%; in assay [20], 36.2%.

For `N=C(N)c1ccc(-c2ccc(-c3ccccc3)o2)cc1`, the growth is -86.6% (active) in assay [1]; -18.1% (active) in assay [2]; -39.5% (active) in [3]; -82.2% (active) in assay [4]; -77.4% (active) in assay [5]; -65.9% (active) in assay [6]. Further, the growth is -1.49% (active) in [7]; -21.9% (active) in [8]; -39.4% (active) in assay [9]; -56.2% (active) in [10]; -29.3% (active) in [11]; -36.7% (active) in [12]. The growth is -59.3% (active) in assay [13]; -10.9% (active) in assay [14]; -4.49% (active) in [15]; -18.3% (active) in assay [16]; -25.7% (active) in assay [17]; -38.4% (active) in assay [18]. Further, the growth is -18.1% (active) in assay [19] and -5.17% (active) in [20].

In the case of `CN(C)CCNC(=O)c1cc2c3cc(Cl)ccc3[nH]c2c2ncccc12`, the growth was 47.9% in [1]; 22.1% in assay [2]; 10.2% in assay [3]; 6.68% (active) in assay [4]; 42.8% in assay [5]; 10.2% in [6]. Besides, the growth in assay [7] is 23.8%; in assay [8], 26.7%; in assay [9], -13.2% (active); in assay [10], -12.4% (active); in assay [11], -17.6% (active); in assay [12] it was -11% (active). Also, the growth is 19% in [13]; 32.7% in assay [14]; 34.1% in assay [15]; 46.1% in assay [16]; 20.9% in assay [17]; 0.195% (active) in [18]. Besides, the growth in assay [19] was 24.2%; in assay [20], 25.3%.

Regarding `COc1ccc(C(=O)/C=C/c2c(C(F)(F)F)nc3ccccn23)cc1OC`, the growth in assay [1] is 31.3%; in [2], 8.13% (active); in assay [3], 16.1%; in assay [4], 25.9%; in [5], 29.9%; in assay [6], -41.1% (active). In addition, the growth is -5.18% (active) in [7]; 65.8% in assay [8]; 14.9% in assay [9]; 7.14% (active) in [10]; -9.91% (active) in assay [11]; 6.41% (active) in [12]. Besides, the growth in [13] is 10.9%; in assay [14], 9.01% (active); in assay [15] it was 5.92% (active); in assay [16], 17.3%; in assay [17] it was 17.3%; in assay [18], -51.3% (active). In addition, the values for the growth in [19] and in assay [20] were 4.59% (active) and -22.7% (active), respectively.
